Laboratory results from the supplement of paper PMC10811239.
Where a name gives a salt, the structure may show the parent alone.

Assays:
Assay in all cases: bioluminescence (viable cell) signal fold change after vs before treatment, normalised to DMSO (ratio); higher = more tumour cell growth / less inhibition
Conditions in all cases: 10 µM; treatment time 6 days
[1] = test system: LEGO organoid PT (PTEN-/-; TP53-/-)
Method: (§1)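 Luc2-labelled iPSC-derived glioblastoma-like organoids (LEGOs, genotypes PT = PTEN-/-;TP53-/-, PTCC = plus CDKN2A/B-/-, PTN = plus NF1-/-) were treated with 10 uM drug for 6 days (applied every other day) at 37 C. Bioluminescence imaging was done before treatment and 2 days after the last dose. BLI signals were normalised to the DMSO control on the same day and then to the pre-treatment signal (N=3).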

[2] = test system: LEGO organoid PTCC (PTEN-/-; TP53-/-; CDKN2A-/-; CDKN2B-/-)
Method: as §1

[3] = test system: LEGO organoid PTN (PTEN-/-; TP53-/-; NF1-/-)
Method: as §1

Structure (SMILES)	bioluminescence [1]	bioluminescence [2]	bioluminescence [3]
CCn1c(=O)c2c(nc(/C=C/c3ccc(OC)c(OC)c3)n2C)n(CC)c1=O [Istradefylline]	0.737	3.38	6.31
CN(C/C=C/C#CC(C)(C)C)Cc1cccc2ccccc12 [Terbinafine]	0.601	1.04	2.32
COc1ccc(Cl)cc1C(=O)NCCc1ccc(S(=O)(=O)NC(=O)NC2CCCCC2)cc1 [Glyburide]	2.23	1.51	1.61
CC1(C)O[C@@H]2[C@@H](CO[C@@]3(COS(N)(=O)=O)OC(C)(C)O[C@@H]23)O1 [Topiramate]	1.02	1.62	5.65
Cc1[nH]c(=O)c(C#N)cc1-c1ccncc1 [Milrinone]	1.11	1.63	1.34
CNCC[C@@H](Oc1ccccc1C)c1ccccc1.Cl [Atomoxetine hydrochloride]	0.833	1.04	1.97
C[C@H]1C[C@@H]2[C@H]([C@@H](O)C[C@@]3(C)[C@H]2CC[C@]3(O)C(=O)CO)[C@@]2(C)C=CC(=O)C=C12 [Methylprednisolone]	1.3	0.882	1.17
CN[C@H](CC(C)C)C(=O)N[C@H]1C(=O)N[C@@H](CC(N)=O)C(=O)N[C@H]2C(=O)N[C@H]3C(=O)N[C@H](C(=O)N[C@H](C(=O)O)c4cc(O)cc(O)c4-c4cc3ccc4O)[C@H](O)c3ccc(c(Cl)c3)Oc3cc2cc(c3O[C@@H]2O[C@H](CO)[C@@H](O)[C@H](O)[C@H]2O[C@H]2C[C@](C)(N)[C@H](O)[C@H](C)O2)Oc2ccc(cc2Cl)[C@H]1O [Vancomycin]	1.48	0.957	0.868
Cl.Clc1cccc(Cl)c1NC1=NCCN1 [Clonidine hydrochloride]	1.1	1.29	0.76
CN1CCN2c3ncccc3Cc3ccccc3C2C1 (configuration not stated) [Mirtazapine]	1.1	1.47	0.789
CC(C)NCC(O)COc1cccc2ccccc12.Cl (configuration not stated) [Propranolol hydrochloride]	1.03	0.672	1.25
CO[C@H]1/C=C/O[C@@]2(C)Oc3c(C)c(O)c4c(O)c(c(/C=N/N5CCN(C)CC5)c(O)c4c3C2=O)NC(=O)/C(C)=C\C=C\[C@H](C)[C@H](O)[C@@H](C)[C@@H](O)[C@@H](C)[C@H](OC(C)=O)[C@@H]1C [Rifampicin]	3.6	0.603	0.579
Cl.O=C1CN2Cc3c(ccc(Cl)c3Cl)NC2=N1 [Anagrelide hydrochloride]	1.02	0.834	1
CCCN(CCC)CCc1cccc2c1CC(=O)N2.Cl [Ropinirole hydrochloride]	1.27	1.02	0.313
Cl.O[C@@H](c1cc(C(F)(F)F)nc2c(C(F)(F)F)cccc12)[C@H]1CCCCN1 [Mefloquine hydrochloride]	0.499	0.922	0.359
C=CC(=O)N1CCC[C@@H](n2nc(-c3ccc(Oc4ccccc4)cc3)c3c(N)ncnc32)C1 [Ibrutinib]	0.73	1.87	1.26
COC(=O)N[C@H](C(=O)N[C@@H](Cc1ccccc1)[C@@H](O)CN(Cc1ccc(-c2ccccn2)cc1)NC(=O)[C@@H](NC(=O)OC)C(C)(C)C)C(C)(C)C.O=S(=O)(O)O [Atazanavir sulfate]	1.05	0.573	6.56
CCc1cc(C(N)=S)ccn1 [Ethinamide]	2.05	0.707	1.99
Clc1ccc2c(c1)C(N1CCNCC1)=Nc1ccccc1O2 [Amoxapine]	0.902	1.25	0.981
OC[C@H]1O[C@@H](n2cnc3c2NC=NC[C@H]3O)C[C@@H]1O [Pentostatin]	0.674	0.797	1.59

Structure (SMILES)	bioluminescence [1]	bioluminescence [2]	bioluminescence [3]
CCOC(=O)N1CC\C(CC1)=C1\c2ccc(Cl)cc2CCc2cccnc12 [Loratadine]	0.684	1.05	1.36
O=c1cc(O)c(Cl)c[nH]1 [Gimeracil]	0.79	0.774	1.25
CCOC(=O)C1=C(C)NC(C)=C(C(=O)OC)C1c1cccc(Cl)c1Cl (configuration not stated) [Felodipine]	1.06	1.16	1.04
O=C(c1cc(Cc2n[nH]c(=O)c3ccccc23)ccc1F)N1CCN(C(=O)C2CC2)CC1 [Olaparib]	1.23	1.32	0.865
C[C@H](Cn1cnc2c(N)ncnc21)OCP(=O)(O)O [Tenofovir]	0.702	3.69	1.12
C[C@@](Cc1ccc(O)c(O)c1)(NN)C(=O)O.O [Carbidopa Hydrate]	0.415	0.96	1.55
CCC1=C[C@@H]2CN(C1)Cc1c([nH]c3ccccc13)[C@@](C(=O)OC)(c1cc3c(cc1OC)N(C)[C@H]1[C@@](O)(C(=O)OC)[C@H](OC(C)=O)[C@]4(CC)C=CCN5CC[C@]31[C@@H]54)C2.O=C(O)[C@H](O)[C@@H](O)C(=O)O.O=C(O)[C@H](O)[C@@H](O)C(=O)O [Vinorelbine Tartrate]	1.03	1.06	0.805
CN1C(C(=O)Nc2ccccn2)=C(O)c2ccccc2S1(=O)=O [Piroxicam]	1.07	1.65	1.14
CC(=O)Nc1ccc(O)cc1 [Acetaminophen]	1.19	0.686	0.918
CN1[C@@H]2CC[C@H]1C[C@@H](OC(c1ccccc1)c1ccccc1)C2.CS(=O)(=O)O [Benztropine mesylate]	1.14	0.793	0.419
CCN(CC)C(=O)[C@]1(c2ccccc2)C[C@@H]1CN.Cl [Milnacipran hydrochloride]	1.54	1.02	2.39
CO[C@@H]1[C@H](N(C)C(=O)c2ccccc2)C[C@H]2O[C@]1(C)n1c3ccccc3c3c4c(c5c6ccccc6n2c5c31)C(=O)NC4 [Midostaurin]	0.527	1.65	0.647
C#CCN[C@@H]1CCc2ccccc21 [Rasagiline]	2.76	1.19	0.976
Cl.OC[C@H]1NC[C@H](O)[C@@H](O)[C@H]1O [Migalastat hydrochloride]	0.868	0.51	0.719
C[N+](C)(C)CCO.[Cl-] [Choline chloride]	1.48	0.614	2.09
CCN(CC)C(=O)[C@@]1(c2ccccc2)C[C@H]1CN.Cl [Milnacipran ((1S-cis) hydrochloride)]	0.856	2.09	0.808
Nc1nc2c(ncn2COC(CO)CO)c(=O)[nH]1 [Ganciclovir]	4.35	1.62	2.38
CN1CCN(C2=Nc3cc(Cl)ccc3Nc3ccccc32)CC1 [Clozapine]	1.13	0.388	0.617
NC(=O)N1c2ccccc2CC(=O)c2ccccc21 [Oxcarbazepine]	0.572	0.951	1.05
O=C(CCCN1CCC(O)(c2ccc(Cl)cc2)CC1)c1ccc(F)cc1 [Haloperidol]	0.925	0.956	0.771

Structure (SMILES)	bioluminescence [1]	bioluminescence [2]	bioluminescence [3]
NNC(=O)c1ccncc1 [Isoniazid]	0.807	0.847	1.06
CN(CCOc1ccc(CC2SC(=O)NC2=O)cc1)c1ccccn1 (configuration not stated) [Rosiglitazone]	0.664	1.87	1.22
O=C1NC(=O)C(c2ccccc2)(c2ccccc2)N1 [Phenytoin]	0.795	0.982	1.39
CNS(=O)(=O)Cc1ccc2[nH]cc(CCN(C)C)c2c1.O=C(O)CCC(=O)O [Sumatriptan succinate]	1.23	0.433	1.05
CN(C)CCc1c[nH]c2ccc(C[C@H]3COC(=O)N3)cc12 [Zolmitriptan]	0.724	1.52	1.34
COC(=O)/C=C/C(=O)OC [Dimethyl fumarate]	0.759	0.94	1.44
CCC(=O)NCC[C@@H]1CCc2ccc3c(c21)CCO3 [Ramelteon]	0.961	1.56	2.06
CC(C)CN(C[C@@H](O)[C@H](Cc1ccccc1)NC(=O)O[C@H]1CCOC1)S(=O)(=O)c1ccc(N)cc1 [Amprenavir]	0.802	0.498	0.695
Cl.Cl.OCCOCCN1CCN(C(c2ccccc2)c2ccc(Cl)cc2)CC1 (configuration not stated) [Hydroxyzine dihydrochloride]	1.29	0.859	2.31
CNC(=O)c1cc(Oc2ccc(NC(=O)Nc3ccc(Cl)c(C(F)(F)F)c3)cc2)ccn1 [Sorafenib]	0.335	0.105	0.285
CCC1(c2ccccc2)C(=O)NCNC1=O [Primidone]	0.985	0.824	0.89
C#Cc1cccc(Nc2ncnc3cc(OCCOC)c(OCCOC)cc23)c1.Cl [Erlotinib hydrochloride]	1.53	1.66	2.02
COc1cc(Nc2ncc(F)c(Nc3ccc4c(n3)N(COP(=O)(O)O)C(=O)C(C)(C)O4)n2)cc(OC)c1OC [Fostamatinib]	0.0894	0.182	0.0646
CCc1nc(N)nc(N)c1-c1ccc(Cl)cc1 [Pyrimethamine]	0.65	1.06	0.803
OCCN1CCN(CCCN2c3ccccc3Sc3ccc(Cl)cc32)CC1 [Perphenazine]	0.743	0.615	1.74
C[C@@H]1O[C@@H]1P(=O)(O)O.NC(CO)(CO)CO [Fosfomycin Tromethamine]	0.757	1.69	0.813
O=C1[N-]C(=O)C(c2ccccc2)(c2ccccc2)N1.[Na+] [Phenytoin sodium]	0.855	1.45	0.866
Cc1cc2c(s1)Nc1ccccc1N=C2N1CCN(C)CC1 [Olanzapine]	1.17	0.712	1.81
CS(=O)(=O)OCCCCOS(C)(=O)=O [Busulfan]	2.15	1.3	2.3
